From PubChem
Compounds with a hit are over-represented: about 4.2% of the library has one in this group of screens.
Sfp PPTase inh: qHTS Assay for Inhibitors of Bacillus subtilis Sfp phosphopantetheinyl transferase (PPTase) | 310,000 compounds, 3.5% hits | AID 1490, 2009 | Potency, µM, most hits filed as inhibitors | Biochemical Sfp PPTase activity, qHTS | 4'-phosphopantetheinyl transferase ffp (Bacillus subtilis), Q9F4F7;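 further: the enzyme is Sfp with the accession as filed and its product quenches rhodamine fluorescence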
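Sfp 15 nM + cpd, 15 min RT; start w/ rhodamine-CoA 5 uM, BHQ-2-YbbR 12.5 uM (final); 50 mM Hepes pH 7.6, 10 mM MgCl2, 0.01% NP-40, 0.01% BSA; read 525/598 nm at 0 and 30 min.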
VDR inhibitor: Inhibitors of the vitamin D receptor (VDR): qHTS. AID 504847, 2011. 400,000 compounds, 0.93% hits. Vitamin D3 receptor (Homo sapiens), P11473. VDR-SRC2-3 peptide fluorescence polarization, 2 h. Potency, µM, hits mostly inhibitors
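FP read-out; VDR + SRC2-3 coactivator peptide; 23 nl compound by pintool; 2 h RT incubation; reagents held at 4 deg C, protected from light.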
12-LOX inh: Primary qHTS assay for inhibitors of human arachidonate 12S-lipoxygenase (ALOX12): Round 2; Polyunsaturated fatty acid lipoxygenase ALOX12 (Homo sapiens), P18054; purified 12hLO, xylenol orange hydroperoxide absorbance; Potency, µM (titrated, usually from 108 µM), hits mostly inhibitors; 580,000 compounds, 1.1% hits
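Purified human 12hLO (150 nM final) in 25 mM Hepes, 0.01% Triton X-100, pH 7.0 was preincubated 15 min at room temperature with compound. Then 40 uM arachidonic acid was added, 30 min. Hydroperoxide was read by Fe-XO absorbance ratio 573/405 nm.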
PLK1 PBD block: qHTS for Inhibitors of PLK1-PDB (polo-like kinase 1 - polo-box domain): Primary Screen | Serine/threonine-protein kinase PLK1 (Homo sapiens), P53350 | Plk1 PBD binding of FITC phosphopeptide, fluorescence polarization | Potency, µM, most hits filed as inhibitors | 360,000 compounds, 2.8% hits | AID 720504, 2013; further: series mostly up to about 57 µM; nearly all actives have a fitted effect of over 65% in size
Target sequence (P53350 whole entry, looked up, the tested form may be a part): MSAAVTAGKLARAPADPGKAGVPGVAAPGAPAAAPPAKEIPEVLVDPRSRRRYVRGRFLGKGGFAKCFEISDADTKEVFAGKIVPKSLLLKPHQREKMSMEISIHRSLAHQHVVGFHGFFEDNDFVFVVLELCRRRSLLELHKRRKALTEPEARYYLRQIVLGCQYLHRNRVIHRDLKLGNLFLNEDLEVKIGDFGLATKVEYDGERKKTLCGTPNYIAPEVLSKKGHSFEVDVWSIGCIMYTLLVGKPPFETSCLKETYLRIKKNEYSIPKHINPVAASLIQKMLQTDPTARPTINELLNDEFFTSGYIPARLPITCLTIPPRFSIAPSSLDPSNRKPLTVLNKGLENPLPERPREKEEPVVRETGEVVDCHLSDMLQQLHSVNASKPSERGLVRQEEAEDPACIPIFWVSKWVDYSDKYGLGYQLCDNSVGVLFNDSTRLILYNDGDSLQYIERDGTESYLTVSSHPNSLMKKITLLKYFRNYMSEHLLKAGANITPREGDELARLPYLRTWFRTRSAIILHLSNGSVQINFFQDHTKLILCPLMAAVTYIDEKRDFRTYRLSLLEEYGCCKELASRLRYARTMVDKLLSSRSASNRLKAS
Of the large screens only hits and unclear results are named; the others gave an inactive call. The call rests on the fitted dose curve; in most records, active means well fitted curve in the direction sought with a large enough effect; inconclusive means small, poorly fitted or top-dose-only effect, or another doubt; inactive means no such curve, though single readings can be large; an effect the other way counts as inactive or inconclusive.

C[C@]1(O)CCN(C(=O)c2cnc(C3CC3)nc2)C[C@@H]1O	none (no result: Sfp PPTase inh, VDR inhibitor, PLK1 PBD block)
N#Cc1ccc(C(c2nnnn2Cc2ccccc2)N2CCCC2)cc1 (stereo not given)	12-LOX inh inconclusive, PLK1 PBD block inconclusive
CC(=O)c1ccc(S(=O)(=O)Nc2ccc(-c3cn4c(C)csc4n3)cc2)cc1	VDR inhibitor 25µM (no result: Sfp PPTase inh, PLK1 PBD block)
O=C1NC(=O)C(=Cc2ccc(-c3ccc(F)cc3O)o2)S1	none (no result: Sfp PPTase inh, VDR inhibitor, PLK1 PBD block)
CCOC(=O)C1CSc2[nH]c(=O)sc2C1c1ccccc1 (stereo not given)	Sfp PPTase inh 40µM
CCOC(=O)C1CCCN(C(=O)c2cc(-c3ccc(C)cc3)nc3ccccc23)C1 (stereo not given)	none
Cc1cc(C)c2[nH]c(=O)c(C(c3nnnn3C(C)(C)C)N3CCN(C(=O)c4ccco4)CC3)cc2c1 (stereo not given)	Sfp PPTase inh 17.8µM
COc1ccc(NC(=O)CSc2nc(C)cc(C)n2)c([N+](=O)[O-])c1	none
COc1cc(C(=O)NNC(=S)NC(=O)c2ccccc2C)cc(OC)c1OC	none
Nc1ccc(Sc2nnnn2-c2ccccc2)c(Cl)c1	none
O=C1/C(=C\c2ccc(O)c(O)c2)SC(=S)N1Cc1ccccc1	12-LOX inh inconclusive
COc1ccc(OC)c(NC(=O)CSc2nc3ccccc3c(=O)n2CC2CCCO2)c1 (stereo not given)	PLK1 PBD block inconclusive
O=C(CC(c1ccc(F)cc1)c1ccco1)N1CCCC1 (stereo not given)	Sfp PPTase inh 32µM
N#Cc1nc(-c2ccc(F)cc2)oc1N1CCCCC1	none
CC(C)NCC(O)(c1ccc(Cl)cc1)c1ccc(Cl)cc1	none
CCCCCCCNC(=O)C1(CC2CC(c3ccc(Cl)cc3)=NO2)CCN(C(=O)C2CCCC2)CC1 (stereo not given)	none
COc1ccc(NS(=O)(=O)c2cc(NC(=O)C3=NN(c4ccccc4)C(=O)CC3)ccc2C)cc1	none (no result: Sfp PPTase inh)
CCOc1ccc(NC(=O)CN2CCN(C3CCCCC3)C(=O)C2=O)cc1	none (no result: Sfp PPTase inh, PLK1 PBD block)
C=CCn1c(NS(=O)(=O)c2ccccc2)c(S(=O)(=O)c2ccc(C)cc2)c2nc3ccccc3nc21	Sfp PPTase inh 40µM, VDR inhibitor inconclusive, PLK1 PBD block inconclusive
Cc1ccc(C(=O)N/C(=C/c2ccc(C(C)C)cc2)C(=O)NCCCN2CCOCC2)cc1	12-LOX inh inconclusive
Cc1cccc(/C=N/n2c(-c3ccco3)n[nH]c2=S)c1	Sfp PPTase inh inconclusive, PLK1 PBD block inconclusive
CC(C)C1c2nccn2CCCN1C(=O)Cn1c(=O)oc2ccccc21 (stereo not given)	none (no result: Sfp PPTase inh, VDR inhibitor, PLK1 PBD block)
O=C(NCc1ccco1)c1cccnc1Cl	none
CN1CCN(NC(=O)c2ccc(Br)s2)CC1	VDR inhibitor inconclusive, PLK1 PBD block 30µM
COc1ccc(/C=N/NC(=O)c2cc(C34CC5CC(CC(C5)C3)C4)[nH]n2)cc1OC	none
Cn1cccc1CN1CCC2(CC1)COc1ccccc1C(=O)N2	12-LOX inh 56.2µM (no result: Sfp PPTase inh, VDR inhibitor, PLK1 PBD block)
COc1cc(/C=C/C(=O)OCCOc2ccc(Cl)cc2)ccc1O	12-LOX inh 20µM (no result: Sfp PPTase inh, VDR inhibitor, PLK1 PBD block)
CC(C)(CCC(=S)N1CCOCC1)C1CCCCC1	VDR inhibitor inconclusive, 12-LOX inh inconclusive, PLK1 PBD block 12µM
CCOC(=O)C1=C(C)NC(=O)CC1c1ccccc1OC (stereo not given)	none
CC1CCN(C(=S)c2ccc3c(c2)OCO3)CC1	none
Cc1ccc(NC(=O)n2ncc3c(C)cccc32)c(C)c1	none
O=C(Cn1cnc2c(OCc3ccccc3)ncnc21)NCCCN1CCCC1=O	none (no result: Sfp PPTase inh)
Nc1nc(Sc2c([N+](=O)[O-])cc(C(F)(F)F)cc2[N+](=O)[O-])n[nH]1	Sfp PPTase inh inconclusive, VDR inhibitor 32µM, PLK1 PBD block 2.4µM
O=C(CS(=O)(=O)c1ccccc1)c1cc2cc(F)ccc2oc1=O	PLK1 PBD block 15µM (no result: 12-LOX inh)
CCc1nnc(NC(=O)C2CC(=O)N(c3ccc(C)cc3)C2)s1 (stereo not given)	Sfp PPTase inh 50.1µM
Cc1cccc(CC(Cc2nc3ccccc3[nH]2)c2nc3ccccc3[nH]2)c1 (stereo not given)	Sfp PPTase inh 40µM
Cc1ccc2c(c1)C(=O)C(=O)N2CCCOc1ccccc1C	VDR inhibitor 40µM, PLK1 PBD block inconclusive
O=C(Nc1ccc(S(=O)(=O)Nc2cnc3ccccc3n2)cc1)c1cc(F)c(F)cc1Cl	VDR inhibitor inconclusive, PLK1 PBD block 30µM
Cn1c(=O)c([N+](=O)[O-])c(NCc2ccc3c(c2)OCO3)c2ccccc21	Sfp PPTase inh 50.1µM
Clc1ccc(CNc2ccc(CNc3ncn[nH]3)cc2)c(Cl)c1	Sfp PPTase inh inconclusive
COc1ccc(S(=O)(=O)CCC(=O)Nc2cc(C)ccc2OC)cc1	Sfp PPTase inh 50µM
CC(=O)NC1Sc2ccccc2N=C1c1ccccc1 (stereo not given)	Sfp PPTase inh 15.8µM, VDR inhibitor 79.4µM, 12-LOX inh inconclusive, PLK1 PBD block 18.9µM
CCCCOC(=O)c1nc2ccccc2nc1NCc1ccccc1OC	none (no result: Sfp PPTase inh, VDR inhibitor, PLK1 PBD block)
O=C(Nc1ccc2nc3n(c(=O)c2c1)CCCCC3)c1c(F)ccc([N+](=O)[O-])c1F	VDR inhibitor inconclusive, PLK1 PBD block 23.8µM
CCCc1nc2ccccc2c(C(=O)OCC(=O)NC2CCCC2)c1CC	none (no result: Sfp PPTase inh, VDR inhibitor, PLK1 PBD block)
O=C(NCc1ccncc1)c1ccc(Cn2ccn3nc4c(c3c2=O)CCCC4)cc1	none (no result: Sfp PPTase inh, VDR inhibitor, PLK1 PBD block)
Cc1cc(C(=O)Nc2c(F)cc(F)cc2Br)cs1	none
Cc1ccc(S(=O)(=O)Nc2ccc(C(N)=O)cc2)cc1[N+](=O)[O-]	VDR inhibitor inconclusive, PLK1 PBD block 15µM
O=C(Nc1ccccc1Cl)N1CCn2c(nc3ccccc32)C1	none
CC[n+]1c(/C=C/Nc2ccccc2)sc2ccccc21	12-LOX inh inconclusive
CN(C)S(=O)(=O)c1cccc(COc2cccnc2[N+](=O)[O-])c1	VDR inhibitor inconclusive, PLK1 PBD block 30µM
CCN1CCN(Cc2ccc(NC(=O)c3ccc(C)c(NC(=O)c4ccnnc4)c3)cc2C(F)(F)F)CC1	12-LOX inh inconclusive
Cc1[nH]c(=S)sc1Cc1ccc(Cl)c(Cl)c1	Sfp PPTase inh inconclusive, 12-LOX inh 32µM (no result: VDR inhibitor, PLK1 PBD block)
CCOC(=O)C1=C(C)N(c2ccc(OC)cc2)C(=O)/C1=C\c1cccs1	none
Cc1cc2oc(=O)cc(CN3CCN(c4ccc(F)cc4)CC3)c2cc1C	none (no result: Sfp PPTase inh, VDR inhibitor, PLK1 PBD block)
Oc1ccc(C2(c3ccc(O)cc3)CCCC2)cc1	12-LOX inh 35.5µM (no result: Sfp PPTase inh, VDR inhibitor, PLK1 PBD block)
CN(C)S(=O)(=O)c1ccc(-c2csc(N/N=C/c3ccc(O)cc3)n2)cc1	Sfp PPTase inh 50µM, 12-LOX inh inconclusive
COc1ccc(N2C(=O)CC(N3CCN(c4cccc(Cl)c4)CC3)C2=O)cc1 (stereo not given)	VDR inhibitor inconclusive
CCCNC(=O)NNC(=O)c1ccc(F)cc1	VDR inhibitor inconclusive, PLK1 PBD block 24µM
N#CC(=Cc1ccnc2ccccc12)c1ccccc1	12-LOX inh inconclusive (no result: Sfp PPTase inh, VDR inhibitor)
COc1cc(OC)c(OC)cc1/C=C(/C#N)C(=O)c1c(Cl)cccc1Cl	none (no result: Sfp PPTase inh, VDR inhibitor, PLK1 PBD block)
COc1ccc(/C=C(\CC(=O)O)c2nc3ccccc3s2)cc1O	none
Cc1ccccc1-c1ccc2ncnc(-n3ccnc3)c2c1	VDR inhibitor 14µM, 12-LOX inh inconclusive (no result: PLK1 PBD block)
CCC(/C=C1\Sc2ccc(OC)cc2N1CC)=C\c1sc2ccc(OC)cc2[n+]1CCCS(=O)(=O)[O-]	Sfp PPTase inh 50.1µM, VDR inhibitor inconclusive, PLK1 PBD block inconclusive
CN(Cc1ccccc1)C(=O)C1CCN(Cc2cccc3ccccc23)CC1	12-LOX inh 1.3µM (no result: Sfp PPTase inh, VDR inhibitor, PLK1 PBD block)
